# Results reported in PubChem BioAssay (NCI).
# This is part of a sample that, as a whole, favours compounds with a hit. Of some 83,000 tested, about 20% had one in any assay.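 Method: cells in 96-well plates; compound added at one concentration; 48 h incubation; percent growth measured; values under 10 scored active.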 A number with no mark means an inactive call. Calls of active or inactive are those of the source.
# Test system: SNB-19 CNS
# Experiment: NCI-60 one-dose screen, 48 h (100 = growth as untreated, 0 = no growth, -100 = all killed)
# Details: 10 µM unless noted
row,Structure (SMILES),growth
1,[O-]/[N+](=C\c1ccccc1)CC1(O)CCCCC1,99.4%
2,CC(=O)O[C@H]1[C@H](CC#CC#CC[C@@H]2C[C@]3(C)[C@H]4CC=C5[C@H]6[C@@H](C)[C@H](C)CC[C@]6(C(=O)NCCCCCCCCN)CC[C@@]5(C)[C@]4(C)CC[C@H]3C(C)(C)[C@H]2OC(C)=O)C[C@]2(C)[C@H]3CC=C4[C@H]5[C@@H](C)[C@H](C)CC[C@]5(C(=O)NCCCCCCCCN)CC[C@@]4(C)[C@]3(C)CC[C@H]2C1(C)C,107%
3,N#Cc1c(N)c(C(=O)c2ccc3c(c2)OCCO3)n2c1CCCC2,53.7%
4,Cc1c(O)c(=O)n(-c2ccccc2)n1C,106%
5,COc1ccc2[nH]c(O)c(/C=c3/ccc4c(c3)N=C(c3ccc(C(F)(F)F)cc3)N=4)c2c1,81.4%
6,COc1ccc(/C=C/C(=O)c2ccc(NC(=O)CSc3nnc(-c4ccc(OC)cc4)n3-c3ccccc3)cc2)cc1,94.1%
7,N=C(N)c1ccc(-c2ccc(-c3cc(Cl)cc(Cl)c3)o2)nc1,-75.6% (active)
8,CN(C)c1ccc(N2Cc3ccccc3OC3=C2C(=O)c2c(O)ccc(O)c2C3=O)cn1,6.23% (active)
9,COc1ccccc1/C=N\NC(=S)Nc1ccc(F)cc1,89.1%
10,FC(F)(F)C1=NNC(c2ccc3ccccc3c2)=NN1,96.6%
11,CCCC(CCC)NCC(O)c1cc(-c2ccc(C(F)(F)F)cc2)nc(C(F)(F)F)c1 (stereo not drawn),8.92% (active)
12,CCOC(=O)c1c(NC(=O)c2ccccc2)sc2c(O)c(CN(CC)CC)ccc12,43.8%
13,CCOC(C)(c1ccc(Cl)cc1)C1CCNCC1 (stereo not drawn),101%
14,O=S(=O)(NCC[C@@H]1C[C@H]1c1ccc2ccccc2c1)c1ccc(C(F)(F)F)cc1,97.3%
15,CC(CN1CCN(C)CC1)CN1c2ccccc2Sc2ccc(C(F)(F)F)cc21 (stereo not drawn),63.1%
16,NC(=S)N/N=C(/c1cccs1)C1CC1,100%
17,COc1cc(C2Nc3ccccc3S2)cc(CN2CCOCC2)c1O (stereo not drawn),75.9%
18,O=[N+]([O-])c1cccc([I+]c2ccccc2)c1,71.3%
19,C=CCn1c(SCC(=O)Nc2ccc(/C(C)=N\O)cc2)nnc1-c1cc(-c2ccccc2)nc2ccccc12,68.5%
20,C=CC[C@]1(O)CC[C@H]2[C@@H]3CCc4cc(O)ccc4[C@H]3CC[C@@]21C,94.4%

row,Structure (SMILES),growth
1,CC(=O)c1c(O)c(C)c(O)c2c1OC1=CC(=O)/C(=C(/C)N)C(=O)C12C (stereo not drawn),103%
2,COc1c(B(O)O)cccc1-c1nc2c(F)cc3n[nH]c(C)c3c2c2c1CCCC2,18.1%
3,CCCCNCC(O)c1cc(-c2ccc(C(F)(F)F)cc2)nc(-c2ccc(C(F)(F)F)cc2)c1 (stereo not drawn),-77.1% (active)
4,Oc1[nH]c2ccc(Cl)cc2c1/C=c1/ccc2c(c1)N=C(c1ccc(F)cc1)N=2,69%
5,COc1ccc(C(=O)c2c(N)nc3n2CCCC3)cc1OC,110%
6,CCOC(=O)Nc1ccc2nc(-c3cscn3)[nH]c2c1,63.2%
7,CCOC(=O)C(Nc1ccccc1)C(=O)OCC,105%
8,CN1CCN(Cc2ccc(NC(=O)c3cncc(C#Cc4ncc5ccccn45)c3)cc2C(F)(F)F)CC1,39%
9,COS(=O)(=O)CCN(CCOS(C)(=O)=O)S(C)(=O)=O,107%
10,O=C(c1ccccc1)N(CCCCl)C(=O)N(CCCCl)C(=O)c1ccccc1,97.4%
11,OC(c1cc2cc(Cl)ccc2c2cc(C(F)(F)F)ccc12)C1CCCCN1 (stereo not drawn),-68.6% (active)
12,CC(C)CC(NC(=O)C(CCCN=C(N)N)NC(=O)OCc1ccccc1)C(=O)NC(CNC(=O)/C=C/c1ccccc1)C(C)C (stereo not drawn),99.9%
13,CCn1c(CN2CCN(Cc3ccccc3)CC2)nc2cc(NC(=O)c3cccs3)ccc21,-41.7% (active)
14,COc1cc(C)cc2oc3oc(=O)c(-c4csc(-c5cc6ccccc6oc5=O)n4)cc3c(=O)c12,99.3%
15,OC(c1cc2c(Cl)cc(Cl)cc2c2cc(C(F)(F)F)ccc12)C1CCCCN1 (stereo not drawn),-72.8% (active)
16,N#CC1=C(N)Oc2nc[nH]c(=O)c2C1c1cccs1 (stereo not drawn),104%
17,Cc1cc(C)cc(Nc2cc(C)nc3nc(C(F)(F)F)nn23)c1,45.7%
18,Cc1ccc(N2C3c4ccccc4N(S(=O)(=O)c4ccc(C)cc4)C2c2ccccc2N3S(=O)(=O)c2ccc(C)cc2)cc1,111%
19,CCOC(=O)c1ccc(NC(=O)NC2=NCCS2)cc1,54.3%

# Test system: U251 CNS
# Experiment: as above
# Details: 10 µM unless noted
row,Structure (SMILES),growth
1,[O-]/[N+](=C\c1ccccc1)CC1(O)CCCCC1,97.6%
2,CC(=O)O[C@H]1[C@H](CC#CC#CC[C@@H]2C[C@]3(C)[C@H]4CC=C5[C@H]6[C@@H](C)[C@H](C)CC[C@]6(C(=O)NCCCCCCCCN)CC[C@@]5(C)[C@]4(C)CC[C@H]3C(C)(C)[C@H]2OC(C)=O)C[C@]2(C)[C@H]3CC=C4[C@H]5[C@@H](C)[C@H](C)CC[C@]5(C(=O)NCCCCCCCCN)CC[C@@]4(C)[C@]3(C)CC[C@H]2C1(C)C,98.2%
3,N#Cc1c(N)c(C(=O)c2ccc3c(c2)OCCO3)n2c1CCCC2,15.4%
4,Cc1c(O)c(=O)n(-c2ccccc2)n1C,105%
5,COc1ccc2[nH]c(O)c(/C=c3/ccc4c(c3)N=C(c3ccc(C(F)(F)F)cc3)N=4)c2c1,51.6%
6,COc1ccc(/C=C/C(=O)c2ccc(NC(=O)CSc3nnc(-c4ccc(OC)cc4)n3-c3ccccc3)cc2)cc1,87.1%
7,N=C(N)c1ccc(-c2ccc(-c3cc(Cl)cc(Cl)c3)o2)nc1,-88.3% (active)
8,CN(C)c1ccc(N2Cc3ccccc3OC3=C2C(=O)c2c(O)ccc(O)c2C3=O)cn1,-15.7% (active)
9,COc1ccccc1/C=N\NC(=S)Nc1ccc(F)cc1,62%
10,FC(F)(F)C1=NNC(c2ccc3ccccc3c2)=NN1,99.2%
11,CCCC(CCC)NCC(O)c1cc(-c2ccc(C(F)(F)F)cc2)nc(C(F)(F)F)c1 (stereo not drawn),-96.6% (active)
12,CCOC(=O)c1c(NC(=O)c2ccccc2)sc2c(O)c(CN(CC)CC)ccc12,1.72% (active)
13,CCOC(C)(c1ccc(Cl)cc1)C1CCNCC1 (stereo not drawn),92.4%
14,O=S(=O)(NCC[C@@H]1C[C@H]1c1ccc2ccccc2c1)c1ccc(C(F)(F)F)cc1,93.5%
15,CC(CN1CCN(C)CC1)CN1c2ccccc2Sc2ccc(C(F)(F)F)cc21 (stereo not drawn),1% (active)
16,NC(=S)N/N=C(/c1cccs1)C1CC1,72.9%
17,COc1cc(C2Nc3ccccc3S2)cc(CN2CCOCC2)c1O (stereo not drawn),86.7%
18,O=[N+]([O-])c1cccc([I+]c2ccccc2)c1,52.1%
19,C=CCn1c(SCC(=O)Nc2ccc(/C(C)=N\O)cc2)nnc1-c1cc(-c2ccccc2)nc2ccccc12,59.1%
20,C=CC[C@]1(O)CC[C@H]2[C@@H]3CCc4cc(O)ccc4[C@H]3CC[C@@]21C,93.4%

row,Structure (SMILES),growth
1,CC(=O)c1c(O)c(C)c(O)c2c1OC1=CC(=O)/C(=C(/C)N)C(=O)C12C (stereo not drawn),94.7%
2,COc1c(B(O)O)cccc1-c1nc2c(F)cc3n[nH]c(C)c3c2c2c1CCCC2,13.6%
3,CCCCNCC(O)c1cc(-c2ccc(C(F)(F)F)cc2)nc(-c2ccc(C(F)(F)F)cc2)c1 (stereo not drawn),-92.1% (active)
4,Oc1[nH]c2ccc(Cl)cc2c1/C=c1/ccc2c(c1)N=C(c1ccc(F)cc1)N=2,72%
5,COc1ccc(C(=O)c2c(N)nc3n2CCCC3)cc1OC,98.5%
6,CCOC(=O)Nc1ccc2nc(-c3cscn3)[nH]c2c1,35%
7,CCOC(=O)C(Nc1ccccc1)C(=O)OCC,109%
8,CN1CCN(Cc2ccc(NC(=O)c3cncc(C#Cc4ncc5ccccn45)c3)cc2C(F)(F)F)CC1,-27.7% (active)
9,COS(=O)(=O)CCN(CCOS(C)(=O)=O)S(C)(=O)=O,96.8%
10,O=C(c1ccccc1)N(CCCCl)C(=O)N(CCCCl)C(=O)c1ccccc1,88.5%
11,OC(c1cc2cc(Cl)ccc2c2cc(C(F)(F)F)ccc12)C1CCCCN1 (stereo not drawn),-93.4% (active)
12,CC(C)CC(NC(=O)C(CCCN=C(N)N)NC(=O)OCc1ccccc1)C(=O)NC(CNC(=O)/C=C/c1ccccc1)C(C)C (stereo not drawn),106%
13,CCn1c(CN2CCN(Cc3ccccc3)CC2)nc2cc(NC(=O)c3cccs3)ccc21,-91.4% (active)
14,COc1cc(C)cc2oc3oc(=O)c(-c4csc(-c5cc6ccccc6oc5=O)n4)cc3c(=O)c12,110%
15,OC(c1cc2c(Cl)cc(Cl)cc2c2cc(C(F)(F)F)ccc12)C1CCCCN1 (stereo not drawn),-93% (active)
16,N#CC1=C(N)Oc2nc[nH]c(=O)c2C1c1cccs1 (stereo not drawn),96.3%
17,Cc1cc(C)cc(Nc2cc(C)nc3nc(C(F)(F)F)nn23)c1,31.5%
18,Cc1ccc(N2C3c4ccccc4N(S(=O)(=O)c4ccc(C)cc4)C2c2ccccc2N3S(=O)(=O)c2ccc(C)cc2)cc1,91.8%
19,CCOC(=O)c1ccc(NC(=O)NC2=NCCS2)cc1,26.6%
